The source made the active and inactive calls. Unless noted, no rule for the calls is given here.
How the values were obtained:
[1] = system: Wnt5a (protein binding on small-molecule microarray); assay: small molecules binding Wnt5a protein – biophysical, small-molecule microarray, 635/667 nm fluorescence, primary screen (AID 1142); conditions: 635 nm fluorescence, higher = more signal;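 also: fluorescence read at 667 nm with signal to noise per printed feature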
[2] = ATP-based viability of Huh7 replicon cells – cell-based, CellTiter-Glo luminescence, basal, 48 h, cytotoxicity control for HCV replication inhibitor project, primary screen (AID 1143); conditions: higher = more signal, called active from +8 up or from −8 down;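 also: Huh7 hepatoma cells carrying a hepatitis C replication reporter with no stimulus; test concentration not given here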
[3] = Pseudomonas biofilm growth suppression – PAO1 strain, BacTiter-Glo luminescence, LB-PBS, primary screen (AID 1144); conditions: P. aeruginosa PAO1 biofilm, 12 h, higher = more signal
[4] = basal CRE-LacZ reporter activity in PC12 – cell-based, unstimulated, primary screen (AID 1145); conditions: no forskolin, luminescence, 4.5 h, higher = more signal, called active from +8 up or from −8 down
[5] = forskolin-driven CRE-LacZ activity in PC12 – cell-based, CRE-LacZ reporter, forskolin-stimulated, primary screen (AID 1146); conditions: luminescence, 4.5 h, higher = more signal, called active from +8 up or from −8 down;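 also: PC12 cells with 6xCRE LacZ reporter stimulated by forskolin 10 µM; beta-galactosidase reporter signal reflecting CREB driven transcription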
[6] = molecular target: Streptavidin (Streptomyces avidinii) (UniProt P22629); assay: compounds binding control protein streptavidin – biophysical, small-molecule microarray, 635/667 nm fluorescence, artefact control for SMM compound annotation, primary screen (AID 1147); conditions: higher = more signal;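 also: signal reflects streptavidin binding to arrayed compounds as a control protein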
Streptavidin (Streptomyces avidinii), sequence (P22629 whole entry, looked up): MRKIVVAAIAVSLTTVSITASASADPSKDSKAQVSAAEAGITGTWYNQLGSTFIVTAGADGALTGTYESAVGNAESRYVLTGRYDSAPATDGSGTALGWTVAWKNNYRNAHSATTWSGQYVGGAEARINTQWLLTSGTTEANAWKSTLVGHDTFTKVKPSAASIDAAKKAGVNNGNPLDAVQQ

[7] = probe aInhba binding on compound microarray – biochemical, small-molecule microarray, 635/667 nm fluorescence, primary screen (AID 1148); conditions: higher = more signal;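 also: score merges 667nm spot fluorescence with signal-to-noise for antibody binding to printed compounds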
Torsin-1A (Homo sapiens) [8] = molecular target: Torsin-1A (Homo sapiens) (UniProt O14656); assay: TOR1A wild-type binding on microarray – cell lysate, small-molecule microarray, lysate, 635/667 nm, primary screen (AID 1149); conditions: COS7 hTOR1A-WT lysate, 635 nm fluorescence, higher = more signal
Torsin-1A (Homo sapiens), sequence (O14656 whole entry, looked up): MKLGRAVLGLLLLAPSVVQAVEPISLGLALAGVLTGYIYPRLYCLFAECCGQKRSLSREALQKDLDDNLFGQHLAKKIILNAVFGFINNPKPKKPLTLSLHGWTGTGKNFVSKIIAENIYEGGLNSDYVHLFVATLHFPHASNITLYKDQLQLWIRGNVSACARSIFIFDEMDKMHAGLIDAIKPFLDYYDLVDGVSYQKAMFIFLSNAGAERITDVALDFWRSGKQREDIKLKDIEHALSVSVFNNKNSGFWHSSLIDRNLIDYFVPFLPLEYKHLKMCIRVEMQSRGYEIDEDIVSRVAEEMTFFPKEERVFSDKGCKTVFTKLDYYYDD

Torsin-1A (Homo sapiens) [9] = molecular target: Torsin-1A (Homo sapiens) (UniProt O14656); assay: torsin A mutant lysate binding on microarrays – cell lysate, small-molecule microarray, COS7 lysate, 635/667 nm fluorescence, primary screen (AID 1150); conditions: COS7 hTOR1A mutant lysate, 635 nm fluorescence, higher = more signal;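 also: score pools 667 nm emission and signal to noise measuring lysate protein binding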
[10] = system: Sonic hedgehog protein (Shh); assay: Sonic hedgehog microarray binding compounds – biochemical, small-molecule microarray, 635/667 nm fluorescence, primary screen (AID 1151); conditions: 635 nm fluorescence, higher = more signal;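 also: Shh protein binding to compounds spotted on small-molecule microarray slides; score combines spot fluorescence intensity with signal-to-noise across triplicate slides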
[11] = optical density shifts of acrAB sulA E. coli – strain DRC41, OD650, 48 h, E. coli filamentation inducer project, primary screen (AID 1152); conditions: higher = more signal, called active from +8 up or from −8 down;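 also: E. coli MC1000 strain DRC41 lacking acrAB efflux pump and sulA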
[12] = probe aLefty1 binding on compound microarray – biochemical, small-molecule microarray, 635/667 nm fluorescence, primary screen (AID 1153); conditions: higher = more signal;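 also: score merges spot fluorescence with signal-to-noise ratio from the scanned slide images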
[13] = plasmodial surface anion channel blockers, osmotic lysis – cell-based, P. falciparum Indochina, OD700, 1 h, primary screen (AID 1154); conditions: P. falciparum Indochina infected RBC osmotic lysis, higher = more signal, called active from +8 up or from −8 down
[14] = plasmodial surface anion channel blockers, osmotic lysis – cell-based, P. falciparum Indochina, OD700, 2 h, primary screen (AID 1155);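 also: lysis reports solute entry through the parasite surface anion channel PSAC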; conditions: P. falciparum Indochina infected erythrocytes, higher = more signal, called active from +8 up or from −8 down
[15] = changes in parasitized red cell lysis, either direction – P. falciparum Indochina, OD700, 3 h, PSAC antagonist project, primary screen (AID 1156); conditions: P. falciparum-infected erythrocytes, osmotic lysis, higher = more signal, called active from +8 up or from −8 down
[16] = plasmodial surface anion channel blockers, osmotic lysis – cell-based, P. falciparum Indochina, OD700, 18 h, primary screen (AID 1157); conditions: P. falciparum Indochina infected erythrocytes, osmotic lysis OD700, 18 h; higher = more signal, called active from +8 up or from −8 down
[17] = S6 kinase pathway phospho-S6 level changes – cell-based, A549, cytoblot, luminescence, serum-stimulated, primary screen (AID 1158); conditions: 5 h, higher = more signal;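 also: serum-stimulated A549 lung adenocarcinoma cells; signal is phosphorylated S6 detected by cytoblot immunostaining with HRP secondary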
[18] = molecular target: NADPH oxidase 2 (Homo sapiens) (UniProt P04839); assay: compounds shifting NOX2 Amplex Red fluorescence – cell-based, HEK293-NOX2, PMA-stimulated, NOX inhibitor project, primary screen (AID 1159); conditions: 45 min, higher = more signal, called active from +8 up or from −8 down; also: test concentration not given here
NADPH oxidase 2 (Homo sapiens), sequence (P04839 whole entry, looked up): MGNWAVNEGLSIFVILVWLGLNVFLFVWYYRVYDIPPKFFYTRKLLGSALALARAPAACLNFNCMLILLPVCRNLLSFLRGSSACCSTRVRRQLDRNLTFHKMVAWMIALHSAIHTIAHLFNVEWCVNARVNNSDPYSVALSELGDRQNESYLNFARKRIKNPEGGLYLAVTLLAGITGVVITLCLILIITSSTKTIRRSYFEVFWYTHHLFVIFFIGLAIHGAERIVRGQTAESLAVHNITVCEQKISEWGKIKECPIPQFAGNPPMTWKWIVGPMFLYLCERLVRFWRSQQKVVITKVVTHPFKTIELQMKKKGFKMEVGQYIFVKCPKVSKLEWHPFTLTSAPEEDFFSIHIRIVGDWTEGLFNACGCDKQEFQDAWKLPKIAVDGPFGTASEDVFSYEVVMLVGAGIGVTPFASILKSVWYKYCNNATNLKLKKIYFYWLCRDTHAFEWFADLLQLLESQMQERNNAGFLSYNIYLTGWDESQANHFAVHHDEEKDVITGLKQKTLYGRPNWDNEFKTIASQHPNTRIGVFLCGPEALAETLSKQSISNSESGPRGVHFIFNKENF

[19] = molecular target: NADPH oxidase 4 (Homo sapiens) (UniProt Q9NPH5); assay: compounds shifting NOX4 Amplex Red fluorescence – cell-based, HEK293-NOX4, tetracycline-induced, NOX inhibitor project, primary screen (AID 1160); conditions: HEK293-NOX4, Amplex Red H2O2 fluorescence, 45 min; higher = more signal, called active from +8 up or from −8 down
NADPH oxidase 4 (Homo sapiens), sequence (Q9NPH5 whole entry, looked up): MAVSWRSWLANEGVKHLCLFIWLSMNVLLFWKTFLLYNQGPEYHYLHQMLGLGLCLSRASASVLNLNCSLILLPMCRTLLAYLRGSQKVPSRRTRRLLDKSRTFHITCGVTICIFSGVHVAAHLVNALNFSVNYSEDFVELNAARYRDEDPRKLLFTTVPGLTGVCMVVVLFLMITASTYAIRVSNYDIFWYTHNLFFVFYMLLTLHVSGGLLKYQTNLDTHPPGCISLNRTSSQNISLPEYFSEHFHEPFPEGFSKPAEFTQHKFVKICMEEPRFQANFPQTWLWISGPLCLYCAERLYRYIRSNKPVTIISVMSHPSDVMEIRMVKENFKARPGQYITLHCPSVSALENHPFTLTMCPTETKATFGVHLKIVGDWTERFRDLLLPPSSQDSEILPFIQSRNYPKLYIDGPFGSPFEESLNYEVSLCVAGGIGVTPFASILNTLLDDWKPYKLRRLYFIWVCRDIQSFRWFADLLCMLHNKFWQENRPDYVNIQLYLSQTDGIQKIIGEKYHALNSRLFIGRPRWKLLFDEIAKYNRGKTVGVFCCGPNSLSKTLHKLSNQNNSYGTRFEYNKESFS

[20] = molecular target: NADPH oxidase 5 (Homo sapiens) (UniProt Q96PH1); assay: compounds shifting NOX5 Amplex Red fluorescence – cell-based, HEK293-NOX5, NOX inhibitor project, primary screen (AID 1161); conditions: HEK293-NOX5, ionomycin, 45 min, higher = more signal
NADPH oxidase 5 (Homo sapiens), sequence (Q96PH1 whole entry, looked up): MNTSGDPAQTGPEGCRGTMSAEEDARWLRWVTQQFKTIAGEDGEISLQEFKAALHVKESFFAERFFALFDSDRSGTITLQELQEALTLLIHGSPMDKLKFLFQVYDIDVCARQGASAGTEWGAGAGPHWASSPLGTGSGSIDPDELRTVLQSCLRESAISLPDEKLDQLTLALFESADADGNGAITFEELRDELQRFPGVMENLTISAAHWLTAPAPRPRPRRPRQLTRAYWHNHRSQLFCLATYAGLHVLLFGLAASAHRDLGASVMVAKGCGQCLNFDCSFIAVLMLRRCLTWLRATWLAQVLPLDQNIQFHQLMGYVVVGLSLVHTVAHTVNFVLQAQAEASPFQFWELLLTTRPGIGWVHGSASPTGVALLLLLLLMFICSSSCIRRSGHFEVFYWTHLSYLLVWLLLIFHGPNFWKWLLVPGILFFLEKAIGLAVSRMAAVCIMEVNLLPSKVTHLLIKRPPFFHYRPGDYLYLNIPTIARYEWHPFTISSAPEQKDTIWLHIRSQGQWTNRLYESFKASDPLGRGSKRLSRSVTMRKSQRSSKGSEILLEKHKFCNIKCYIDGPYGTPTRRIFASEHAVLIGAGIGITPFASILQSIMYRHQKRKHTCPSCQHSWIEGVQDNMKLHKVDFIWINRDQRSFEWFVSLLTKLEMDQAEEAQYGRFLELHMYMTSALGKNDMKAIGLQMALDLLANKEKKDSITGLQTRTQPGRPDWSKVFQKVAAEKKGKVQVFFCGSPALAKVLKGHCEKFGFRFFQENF

For C=CCN1C(=O)[C@@]2(O[C@@H](CCO)[C@H]([Si](C)(C)c3ccc(OC)cc3)[C@H]2C)c2cc(N3CCOC3=O)ccc21, the composite z-score [1] was -0.0317, the z-score [2] was -7.42 (inactive) and the z-score [3] was -0.202 (inactive). The z-score [4] was 6.34 (inactive), the z-score [5] was -3.56 (inactive) and the composite z-score [6] was 0.0828. The composite z-score [7] was -0.0695, the composite z-score (Torsin-1A (Homo sapiens) [8]) was -0.0921 and the composite z-score (Torsin-1A (Homo sapiens) [9]) was 0.543. The composite z-score [10] was -0.285, the z-score [11] was 0.232 (inactive) and the composite z-score [12] was -0.152. The z-score [13] was 24.6 (active), the z-score [14] was 12.6 (active) and the z-score [15] was 0.28 (inactive). For the same molecule, the z-score [16] was 2.21 (inactive), the z-score [17] was 0.309 and the z-score [18] was -2.41 (inactive). For the same molecule, the z-score [19] was 1.35 (inactive) and the z-score [20] was -1.52.
For COc1ccc([Si](C)(C)[C@@H]2[C@@H](CC(=O)N3Cc4ccccc4C[C@H]3CO)O[C@]3(C(=O)N(c4ccccc4)c4ccccc43)[C@H]2C)cc1, the composite z-score [1] was 0.6, the z-score [2] was -4.81 (inactive) and the z-score [3] was -0.751 (inactive). For the same molecule, the z-score [4] was 2.36 (inactive), the z-score [5] was 0.931 (inactive) and the composite z-score [6] was 0.627. The composite z-score [7] was 0.128, the composite z-score (Torsin-1A (Homo sapiens) [8]) was 1.56 and the composite z-score (Torsin-1A (Homo sapiens) [9]) was 0.871. The composite z-score [10] was 1.47, the z-score [11] was 0.162 (inactive) and the composite z-score [12] was 0.855. The z-score [13] was 6.47 (inactive), the z-score [14] was 1.76 (inactive) and the z-score [15] was 0.168 (inactive). For the same molecule, the z-score [16] was 1.65 (inactive), the z-score [17] was 0.947 and the z-score [18] was 0.651 (inactive). For the same molecule, the z-score [19] was 0.71 (inactive) and the z-score [20] was 0.544.
In the case of CC(C)N1CC=CC23O[C@@H]4/C=C\CCCOC(=O)C4[C@H]2C(=O)N(CCCCCCO)[C@@H]3C1=O (stereo not given in full), the composite z-score [1] is reported as -0.0379, the z-score [2] is reported as 0.0722 (inactive) and the z-score [3] is reported as -0.0303 (inactive). The z-score [4] was -0.48 (inactive), the z-score [5] was -1.02 (inactive) and the composite z-score [6] was -1.13. It also gave a composite z-score [7] of -0.205, a composite z-score (Torsin-1A (Homo sapiens) [8]) of -0.14 and a composite z-score (Torsin-1A (Homo sapiens) [9]) of 0.55. The composite z-score [10] was -0.0836, the z-score [11] was 2.15 (inactive) and the composite z-score [12] was 0.248. For the same molecule, the z-score [13] was 0.904 (inactive), the z-score [14] was 0.0039 (inactive) and the z-score [15] was 0.622 (inactive). For the same molecule, the z-score [16] was 0.133 (inactive), the z-score [17] was 0.842 and the z-score [18] was 1 (inactive). For the same molecule, the z-score [19] was 0.105 (inactive) and the z-score [20] was 1.92.
With C=CCC(OC(C)=O)[C@@H]1[C@@H](N(Cc2ccc(-c3cccc(C(F)(F)F)c3)o2)C(=O)c2ccc(C)cc2)c2cc(OCCCO)ccc2N1C(=O)Cc1ccc(OC)cc1 (stereo not given in full) the composite z-score [1] was 0.058, the z-score [2] was -0.159 (inactive) and the z-score [3] was -0.853 (inactive). The z-score [4] was -0.477 (inactive), the z-score [5] was 0.514 (inactive) and the composite z-score [6] was -0.109. For the same molecule, the composite z-score [7] was -0.128, the composite z-score (Torsin-1A (Homo sapiens) [8]) was -0.425 and the composite z-score (Torsin-1A (Homo sapiens) [9]) was 0.197. The composite z-score [10] was 1.53, the z-score [11] was 2.06 (inactive) and the composite z-score [12] was 0.0934. For the same molecule, the z-score [13] was 2.58 (inactive), the z-score [14] was 0.0001 (inactive) and the z-score [15] was 0.636 (inactive). The z-score [16] was 0.432 (inactive), the z-score [17] was 0.194 and the z-score [18] was -1.44 (inactive). The z-score [19] was 0.641 (inactive) and the z-score [20] was 0.233.

Reference: PubChem BioAssay
